Test results taken from PubChem BioAssay (Tox21).
“And” between values parts separate entries of the source, which are not always exact repeats. Identical values can stand only once. A number with no mark means an inactive call. Results filed as inconclusive are left out. Entries that show only a call come without a potency. The source made the active and inactive calls. Unless noted, calls follow the shape of the dose curve; as a rule, active = well fitted curve in the direction sought with a large enough effect in the repeat runs; inconclusive = weak or mixed curves; inactive = no such curve, though single readings can be large; an effect the other way counts as inactive or inconclusive.

How the values were obtained:
[1] = qHTS assay for small molecule agonists of the p53 signaling pathway (AID 651631; calls by dose curve; also: nearly all actives have a fitted effect of over 15% in size; also: potency is read from the fitted curve at half-maximal effect)
How it was run: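 Read-out is beta-lactamase FRET fluorescence measured 2 h after substrate addition at room temperature, in HCT-116 cells with a p53 response element-driven reporter exposed to compounds for 16 h at 37 °C.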

[2] = qHTS assay for small molecules that induce genotoxicity in human embryonic kidney cells expressing luciferase-tagged ATAD5 (AID 651632); also: nearly all actives have a fitted effect of over 15% in size
How it was run: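 Concentration-response screen for ATAD5 upregulation in HEK293T luciferase reporter cells; 16 hr treatment at 37C, then luminescence after 30 min with Amplite at room temperature.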

[3] = qHTS assay for small molecule agonists of the p53 signaling pathway - cell viability (AID 651633; calls by dose curve;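 also: p53RE-bla HCT reporter cells with a stable beta-lactamase p53 reporter; series mostly up to about 83 µM; nearly all actives have a fitted effect of over 30% in size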)
How it was run: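 Viability counter-read: CellTiter-Glo luminescence (30 min, room temperature) in the same p53RE-bla plates. These plates had been exposed to compounds for 16 h at 37 C.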

[4] = qHTS assay for small molecules that induce genotoxicity in human embryonic kidney cells expressing luciferase-tagged ATAD5 - cell viability (AID 651634; calls by dose curve; also: nearly all actives have a fitted effect of over 25% in size)
How it was run: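 15.5 hr compound or vehicle exposure of HEK293T cells expressing luciferase-tagged ATAD5 at 37C; live-cell protease activity is read by fluorescence after 30 min of CellTiter-Fluor.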

[5] = qHTS assay for small molecule disruptors of the mitochondrial membrane potential (AID 720635); also: potency is read from the fitted curve at half-maximal effect
How it was run: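 Mitochondrial membrane potential tracked with Mito-MPS dye, red aggregates (ex 540/em 590 nm) against green monomers (ex 490/em 535 nm). Compound treatment 1 hr at 37C, dye 30 min in HepG2.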

[6] = qHTS assay to test for compound auto fluorescence at 590 nm (red) in HepG2 cells (AID 720674)
How it was run: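 Red autofluorescence (Ex/Em 540/590 nm, Rose Bengal sodium equivalents) was measured in HepG2 cells, 2,000 per well in MEM plus 10% FBS, plated overnight at 37 C. Readings were taken 1 hr after adding 23 nL compound or DMSO, at 37 C and 5% CO2.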

[7] = qHTS assay to test for compound auto fluorescence at 535 nm (green) in HepG2 cells (AID 720675)
[8] = qHTS assay to test for compound auto fluorescence at 460 nm (blue) in HEK293 cells (AID 720678)
How it was run: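 Blue-channel (Ex/Em 405/460 nm) intensity measured in HEK293 cultures after overnight compound exposure at 37C; signal expressed relative to triamterene. Cells plated 2,000 per well in 10% dialyzed FBS medium and allowed 4-5 hr to attach.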

[9] = qHTS assay to test for compound auto fluorescence at 590 nm (red) in HEK293 cells (AID 720679)
How it was run: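 Red-channel autofluorescence (Ex/Em 540/590 nm; Rose Bengal sodium reference) was measured after overnight 37C, 5% CO2 exposure of attached HEK293 cells, 2,000 per well in medium with 10% dialyzed FBS.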

[10] = qHTS assay for small molecule disruptors of the mitochondrial membrane potential - cell viability (AID 720634; calls by dose curve;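 also: human HepG2 liver cancer cells; series mostly up to about 83 µM; nearly all actives have a fitted effect of over 20% in size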)
How it was run: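 In this qHTS format, HepG2 cells plated overnight were pinned with compound, incubated 1 hr, and assayed for ATP luminescence with CellTiter-Glo after m-MPI dye addition.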

| Compound | Potency [1] | Potency [2] | Potency [3] | Potency [4] | Potency [5] | outcome [6] | outcome [7] | Potency [8] | outcome [9] | Potency [10] | fluorescence, relative to Rose Bengal [6] | fluorescence, % of fluorescein control [7] | fluorescence, % of triamterene [8] | fluorescence, % of fluorescent control [9] |
| --- | --- | --- | --- | --- | --- | --- | --- | --- | --- | --- | --- | --- | --- | --- |
| FC(F)(F)c1ccccc1Cl | inactive | inactive | inactive | inactive | inactive | inactive | inactive | inactive | inactive |  |  |  |  |  |
| CCOC(C)=O | inactive | inactive | inactive | inactive |  | inactive | inactive | inactive | inactive | inactive |  |  |  |  |
| N#[N+]c1ccc2c(S(=O)(=O)[O-])cccc2c1O | inactive | inactive | inactive |  |  | inactive | inactive | inactive | inactive | inactive |  |  |  |  |
| O=C1NCCN1CCO | inactive | inactive | inactive |  | inactive | inactive | inactive | inactive | inactive | inactive |  |  |  |  |
| CC(=O)OCCN(CCOC(C)=O)c1ccc(N=Nc2ccc([N+](=O)[O-])cc2C#N)cc1 | inactive | inactive | inactive |  | 6.86 µM (active) | inactive | inactive | inactive | inactive |  |  |  |  |  |
| Clc1cc(Cl)nc(Cl)n1 | inactive |  | inactive |  | inactive |  | inactive | inactive | inactive | inactive |  |  |  |  |
| CCC(=O)OC | inactive | inactive | inactive |  |  | inactive | inactive | inactive | inactive | inactive |  |  |  |  |
| O=[N+]([O-])c1ccc(Nc2ccc(Nc3ccccc3)c(S(=O)(=O)O)c2)c([N+](=O)[O-])c1 | inactive | inactive | inactive |  |  | inactive | inactive | inactive | inactive | inactive |  |  |  |  |
| NC1[C@H]2CN(c3nc4c(cc3F)c(=O)c(C(=O)O)cn4-c3ccc(F)cc3F)C[C@@H]12 (stereo partly drawn) | 29.8 µM (active) |  | inactive |  |  |  | inactive | inactive | inactive | inactive |  |  |  |  |
| O=C(CCc1ccc(O)cc1)c1c(O)cc(O)cc1O | 70.1 µM (active) | inactive | inactive |  | 3.13 µM (active) | inactive | inactive | inactive | inactive |  |  |  |  |  |
| CCC(C)COC(=O)CC(C)C (stereo not drawn) | inactive | inactive | inactive |  |  | inactive | inactive | inactive | inactive | inactive |  |  |  |  |
| CCCCCCCCCCC(=O)O | inactive | inactive | inactive |  |  |  | inactive | inactive | inactive |  |  |  |  |  |
| O=c1c(O)c(-c2ccc(O)cc2)oc2cc(O)cc(O)c12 | inactive |  | inactive |  | 3.84 µM (active) and 328 nM (active) | inactive | inactive | inactive | inactive | inactive |  |  |  |  |
| C=C(C)C(=O)OCCCCCCCCCCCCC | inactive | inactive | inactive |  | inactive | inactive | inactive | inactive | inactive | inactive |  |  |  |  |
| CCC1NC(=O)c2cc(S(N)(=O)=O)c(Cl)cc2N1 (stereo not drawn) | inactive |  | inactive | inactive |  |  |  |  |  | inactive | 0.403% [at 18.6 µM] | 0.161% [at 18.6 µM] | -0.286% [at 18.6 µM] | -0.132% [at 18.6 µM] |
| CC(C)(C)C(=O)C(=O)O | inactive | inactive | inactive |  | inactive | inactive | inactive | inactive | inactive |  |  |  |  |  |
| Cc1ccc(OC(=O)c2ccccc2O)cc1 | inactive | inactive | inactive |  | inactive |  | inactive | inactive | inactive | inactive |  |  |  |  |
| CCOC(=O)c1ccc(OCCN2C[C@H](O)[C@@H](O)[C@H](O)[C@H]2CO)cc1 | inactive | inactive | inactive |  | inactive |  |  | inactive | inactive | inactive |  |  |  |  |
| COc1ccccc1N1CCN(CCCCNC(=O)c2ccc(-c3ccc(C(C)=O)cc3)cc2)CC1 | inactive | inactive |  | inactive | inactive | inactive | inactive | inactive | inactive |  |  |  |  |  |
| Cc1cscn1 | inactive | inactive | inactive |  |  | inactive | inactive | inactive | inactive | inactive |  |  |  |  |
| O=C1c2ccccc2C(=O)c2c(O)c(O)cc(O)c21 | inactive | inactive | inactive |  | 27.3 µM (active) | inactive | inactive | inactive | inactive | inactive |  |  |  |  |
| O=C1c2ccccc2C(=O)C1(O)O | 27.4 µM (active) | inactive |  | inactive | 24.5 µM (active) | inactive | inactive | inactive | inactive |  |  |  |  |  |
| CC/C=C1/OC(=O)c2ccccc21 | inactive |  | inactive | inactive | inactive | inactive | inactive | inactive | inactive | inactive |  |  |  |  |
| Cc1cc(C)cc(N)c1 | inactive | inactive | inactive |  | inactive | inactive | inactive | inactive | inactive | inactive |  |  |  |  |
| C=CC(=O)[O-].C=CC(=O)[O-].[Zn+2] | inactive |  | inactive |  |  |  | inactive | inactive | inactive | inactive |  |  |  |  |
| O=C=Nc1ccc(Cl)c(Cl)c1 | inactive |  | inactive |  | 7.57 µM (active) | inactive |  | inactive | inactive |  |  |  |  |  |
| CC=C(Cl)Cl | inactive | inactive | inactive |  |  | inactive | inactive | inactive | inactive | inactive |  |  |  |  |
